Hits are enriched below; roughly 1.1% of the tested compounds scored in any of these assays.
SARS PLP yeast: qHTS of Yeast-based Assay for SARS-CoV PLP; S. cerevisiae expressing SARS-CoV PLpro, growth rescue; 330,000 tested, 0.19% active; Potency, µM (highest dose often 32.9 µM), inactives show at the highest dose activity, positive = growth rescue, usual class: activators; calls by dose curve; also: 0% is about no effect; nearly all actives have a fitted effect of over 55% in size
AmpC inh no detg: qHTS Inhibitors of AmpC Beta-Lactamase (assay without detergent); P00811; AmpC nitrocefin hydrolysis, absorbance 480 nm, 0.0001% Triton; 330,000 tested, 0.52% active; Potency, µM (highest dose often 57.1 µM), without a hit: at the highest dose activity change, negative = inhibition, actives largely listed as inhibitors; AID 485341, 2010;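 also: plate controls were no compound for no effect and no enzyme for full effect; nearly all actives have a fitted effect of over 20% in size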
Target sequence (P00811 whole entry, looked up): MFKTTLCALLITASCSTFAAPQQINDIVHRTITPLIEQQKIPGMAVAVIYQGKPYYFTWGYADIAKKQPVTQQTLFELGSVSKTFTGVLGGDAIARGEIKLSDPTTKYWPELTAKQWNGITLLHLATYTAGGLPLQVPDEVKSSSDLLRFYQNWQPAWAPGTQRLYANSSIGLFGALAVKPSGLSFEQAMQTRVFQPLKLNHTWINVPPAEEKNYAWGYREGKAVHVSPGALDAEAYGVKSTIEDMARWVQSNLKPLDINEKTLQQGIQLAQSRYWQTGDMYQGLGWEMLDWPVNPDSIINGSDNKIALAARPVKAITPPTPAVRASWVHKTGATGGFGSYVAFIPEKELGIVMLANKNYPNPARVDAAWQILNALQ
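20 mM phosphate pH 7.0 + 0.01% (detergent screen) or 0.0001% Triton X-100; 5.3 nM AmpC reagent; cpd preinc 15 min RT; nitrocefin (800 uM stock) to start; A480 q20 s × 4 min; Activity was normalised to no-enzyme and no-compound control wells.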
Giardia FBPA inh: qHTS Assay for Inhibitors of Fructose-1,6-bisphosphate Aldolase from Giardia Lamblia; A8B2U2; purified Giardia FBPA; Potency, µM (series often up to 59.6 µM), for inactives: at the top dose activity, negative = inhibition, actives largely listed as inhibitors; 290,000 tested, 0.71% active; also: % is scaled to controls: 0 for no effect and ±100 for the full control effect; nearly all actives have a fitted effect of over 55% in size
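40 nM FBPA preincubated 10 min at RT with compound (up to 57.5 uM final), then substrate plus GAPDH/TPI/NAD/arsenate coupling and diaphorase/resazurin added. Fluorescence read after 20 min at RT, 525/598 nm.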
AmpC detergent: qHTS Inhibitors of AmpC Beta-Lactamase (assay with detergent); P00811; AmpC hydrolysis of nitrocefin, absorbance 480 nm, 0.01% Triton; Potency, µM (doses to about 114 µM), without a hit: at the top dose activity change, negative = inhibition, actives largely listed as inhibitors; 370,000 tested, 0.041% active;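 also: 0% = no-compound wells and -100% = no-enzyme wells; nearly all actives have a fitted effect of over 25% in size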
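20 mM phosphate pH 7.0 + 0.01% (detergent screen) or 0.0001% Triton X-100; 5.3 nM AmpC reagent; cpd preinc 15 min RT; nitrocefin (800 uM stock) to start; A480 q20 s × 4 min; Activity was normalised to no-enzyme and no-compound control wells.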
Active calls of the source: *; ? = inconclusive; · = no result shown; [ ] = dose if it differs, or a comment. Unless noted, calls follow the shape of the dose curve; as a rule, active = well fitted curve in the direction sought with a large enough effect; inconclusive = small, poorly fitted or top-dose-only effect, or another doubt; inactive = no such curve, though single readings can be large; an effect the other way counts as inactive or inconclusive. Potency is read from the fitted curve at half-maximal effect.

SMILES	SARS PLP yeast	AmpC inh no detg	Giardia FBPA inh	AmpC detergent
O=S(=O)(Nc1ccc(-c2ccc(N3CCCCC3)nn2)cc1)c1ccc(OC(F)(F)F)cc1	·	·	·	16%
C/C(=N\NC(=O)c1cc2ccccc2cc1O)c1cccs1	-4%	?	-9%	-7%
Cc1c(N2C(=O)/C(=C/c3ccccc3)SC2=S)c(=O)n(-c2ccccc2)n1C	-7%	5%	6%	-10%
COc1cccc(CNC(=O)Cn2ncc3c4ccccc4n(C)c3c2=O)c1	·	·	·	0%
NC(Cc1ccc(O)c(O)c1)C(=O)O (configuration not stated)	·	·	16µM*	·
Cc1ccc(C)c(NC(=O)N2CCN(C(=O)c3nsc4ccccc34)CC2)c1	·	·	·	16%
c1ccc(-c2ccccc2OCCOCCN2CCOCC2)cc1	0%	42%	14µM*	-1%
CC1(C)OC(C)(C)/C(=C/Nc2ccc(O)cc2)C1=O	-11%	-20%	2.8µM*	?
Cc1nc2ccccc2c(=O)n1/N=C/c1ccc(O)c(O)c1O	-2%	-38%	7.1µM*	?
O=c1oc(-c2ccc(C(F)(F)F)cc2)nn1Cc1cc(Cl)ccc1O	·	·	-8%	·
COc1ccc(CCNC(=O)C(C)n2nc(C)c3sc4ccccc4c3c2=O)cc1OC (configuration not stated)	·	·	·	4%
C=CCc1c(C)nc(-c2ccccc2)nc1N/N=C(\C)c1ccccc1	-18%	28µM*	?	?
CC(=O)N(c1ccc(Br)cc1)C1C=CS(=O)(=O)C1 (configuration not stated)	3%	?	2%	?
Cc1c(C(=O)N(Cc2ccc(N(C)C)cc2)CC2CCCO2)oc2ccc(Br)cc12 (configuration not stated)	·	·	·	13%
Cc1ccc(-n2nc3ccc(NC(=O)/C=C/c4ccco4)cc3n2)cc1	-6%	28µM*	-3%	-8%
Cc1cccc(NC(=O)C(Cc2ccccc2)n2cccc2)c1C (configuration not stated)	·	·	·	14%
O=C(CSc1n[nH]c(-c2ccncc2)n1)c1ccccc1	-2%	0.4µM*	6%	3%
CCCCCC(=O)Nc1nc(C)c(-c2csc(Nc3cc(OC)ccc3OC)n2)s1	-4%	-34%	0%	2%
O=C(O)c1ccc(S(=O)(=O)N[C@H](Cc2ccc(C(F)(F)F)cc2)C(=O)O)cc1	2.8µM*	-17%	3%	6%
Cc1cc(Cl)ccc1OCC(=O)Nc1nc(-c2cccs2)cs1	-13%	18µM*	0%	1%
COc1ccc(NS(=O)(=O)c2ccc3nc(COc4cccc5ccccc45)[nH]c3c2)cc1	-11%	4µM*	-5%	-4%
Cc1ccccc1CS(=O)(=O)Cc1ccc(C(=O)NCCc2ccc(Cl)cc2)o1	·	·	·	3%
Cc1cc(C)n(Cc2ccc(Cl)cc2Cl)c(=O)c1S(=O)(=O)c1ccccc1	3%	0.16µM*	-30%	4%
Cc1cccc(C(=O)Oc2ccc(/C=N/NC(=O)c3ccc(O)cc3)cc2)c1	2%	14µM*	1%	-2%
C=CCN1c2ccccc2[C@]23C[C@@H](C(=O)OC)N(S(=O)(=O)c4ccc(Br)cc4)C2=NC(C(=O)OC)=C(C(=O)OC)[C@H]13	·	·	6%[12.9 µM]	·
COc1cc(C2C=C(C34CC5CC(CC(C5)C3)C4)NC(=S)N2)cc(OC)c1OC (configuration not stated)	12%	11%	-1%	5%
